Source: PubChem BioAssay
RXFP1 antagonist – antagonists of human relaxin receptor RXFP1; Q9HBX9; HEK293-RXFP1, relaxin-stimulated cAMP HTRF, 30 min; hits give low values; activity change, negative = inhibition, % at 57.5 µM; 350,000 tested, 0.59% active;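 active means activity change of -60% or lower, but not beyond a set lower limit; inconclusive means change between -60% and -40%, or beyond the set limit; inactive means change above -40%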; further: on the % scale 0 is the no-effect control and ±100 the full control effect
ClpP mod – qHTS Assay for Activators of ClpP; ATP-dependent Clp protease proteolytic subunit (Bacillus subtilis (strain 168)), P80244; purified B. subtilis ClpP, FRET peptide cleavage, 20 min; Potency, µM (titrated, usually from 57.5 µM), for the others: at the top dose activity change, negative = active; 340,000 tested, 1.9% active; active means well fitted falling curve with a large enough effect; inconclusive means small, poorly fitted or top-dose-only effect; inactive means no such curve, though single readings can be large or run the other way; further: potency means the concentration at half of the fitted maximal effect; the source files actives as falling curves though it sought activators and does not explain the sign; nearly all actives have a fitted effect of over 65% in size
Target sequence (P80244 whole entry, looked up): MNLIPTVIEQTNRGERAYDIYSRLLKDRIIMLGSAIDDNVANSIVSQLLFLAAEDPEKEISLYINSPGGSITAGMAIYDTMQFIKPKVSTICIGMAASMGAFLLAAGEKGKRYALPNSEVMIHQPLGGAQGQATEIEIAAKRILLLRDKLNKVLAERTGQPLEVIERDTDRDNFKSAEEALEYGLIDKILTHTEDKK
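Purified B. subtilis ClpP, 10 microg/mL final in Tris/HCl pH8 with KCl, BSA, glycerol and Tween-20, cleaved an Abz/nitrotyrosine-quenched decapeptide. Fluorescence (ex 320, em 430) was read at 0 and 20 min at room temperature. Delta was normalized to 5.8 microM ADEP and DMSO/no-enzyme controls.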
gsp ag – gsp mutant agonism. gsp mutant cells, cAMP HTRF, 30 min. Potency, µM (titrated, usually from 76.9 µM), without a hit: at the top dose activation (cAMP increase), most hits filed as activators. 340,000 tested, 0.13% active. AID 624287; active means well fitted activation curve with a large enough effect; inconclusive means small, poorly fitted or top-dose-only effect, or another doubt; inactive means no such curve, though single readings can be large or run the other way; cell line not stated here;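 further: phosphodiesterase inhibitor Ro 20-1724 added with compounds to block cAMP breakdown; potency means the concentration at half of the fitted maximal effect; nearly all actives have a fitted effect of over 60% in size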
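Cells in DMEM/10% FBS with G418 were pretreated with compounds in DMSO plus […] (300 uM stock) for 30 min at 37C. cAMP was measured by HTRF (cAMP-d2 plus anti-cAMP antibody-K) after 30 min at room temperature.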
pAkt inh – Akt phosphorylation inhibition | activity change, % for hits at 50 µM | 360,000 tested, 0.32% active | AID 651550 | Neuro2A IGF-stimulated pAkt S473 HTRF, 20 min; hits give low values; in the data active means activity change below about -80%; inconclusive means mostly about -51% to -80%; further: on the % scale 0 is the no-effect control and ±100 the full control effect
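Single-point screen (50 µM final compound) in Neuro2A cells stimulated 20 min with 6 nM IGF at 37 deg C. After lysis, Ser473-phosphorylated Akt read by HTRF (ex 330 nm, em 615/665 nm) as the 665/615 ratio.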
gsp antagonist – gsp mutant antagonism. gsp-mutant cells, cAMP HTRF, 30 min. Potency, µM (highest dose often 76.9 µM), for the others: top-dose activity change, negative = inhibition, hits mostly inhibitors. 340,000 tested, 0.4% active. AID 624288; calls by dose curve; cell line not stated here;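 further: intracellular cAMP measured with PDE inhibitor Ro 20-1724 present during compound exposure; potency means the concentration at half of the fitted maximal effect; on the % scale 0 is the no-effect control and ±100 the full control effect; nearly all actives have a fitted effect of over 65% in size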
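Measurement of cellular cAMP by homogeneous time-resolved fluorescence following a 30 min compound exposure at 37C. The PDE inhibitor […] was present throughout; the assay buffer was DPBS with 0.05% BSA and 0.005% Tween 20.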
RXFP1 ag – RXFP1 (human) receptor agonism | Q9HBX9 | HEK293T-RXFP1 cAMP TR-FRET, 30 min; response scale: percent of porcine relaxin response, buffer zero | Potency, µM (doses to about 57.5 µM), inactives show at the top dose activation, usual class: activators | 370,000 tested, 0.3% active | AID 2676; further: potency means the concentration at half of the fitted maximal effect; on the % scale 0 is the no-effect control and ±100 the full control effect; nearly all actives have a fitted effect of over 60% in size
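HEK293T cells stably expressing RXFP1 were pretreated with the PDE4 inhibitor Ro 20174, exposed to compounds for 30 min at 37C, lysed, and cAMP was read by TR-FRET. Data normalized to buffer (basal) and 29 nM porcine relaxin (100%).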
ClpP validation – Bacillus subtilis ClpP inhibition, validated hit; Potency, µM (titrated, usually from 57.5 µM), without a hit: at the highest dose activity change, negative = inhibition, hits mostly inhibitors; 470 tested, 40% active; shares compounds with ClpP mod; purified B. subtilis ClpP, FRET-FV substrate cleavage, 20 min; AID 743245; further: potency means the concentration at half of the fitted maximal effect; on the % scale 0 is the no-effect control and ±100 the full control effect; nearly all actives have a fitted effect of over 70% in size
* = called active by the depositor; i = inactive; ? = inconclusive; / = no result shown; [ ] = remark or other dose. Only some compounds are listed: those with a hit (about 2.7% of all), similar ones and a draw of the others. Unless noted, the call rests on the fitted dose curve; in most records, active means well fitted curve in the direction sought with a large enough effect; inconclusive means small, poorly fitted or top-dose-only effect, or another doubt; inactive means no such curve, though single readings can be large; an effect the other way counts as inactive or inconclusive.

SMILES	RXFP1 antagonist	ClpP mod	gsp ag	pAkt inh	gsp antagonist	RXFP1 ag	ClpP validation
Cc1ccc(-c2nnc(-c3ccc(NC(=O)Cc4cccs4)cc3)o2)cc1	-9.6	3.55µM*	4.9%	i	12.9%	0.9%	?
Cn1c2ccccc2c2cc(C(=O)NNC(=O)CCl)sc21	-11.8	/	-12.3%[15.4 µM]	i	/	0.4%	/
Cc1ccn2c(Nc3ccc4c(c3)OCO4)c(-c3ccc(Cl)cc3)nc2c1	6.1	3.98µM*	/	/	/	15.0%	-21.9%
Cc1ccc(-c2ccc(=O)n(CC(=O)Nc3ccc(F)c(Cl)c3)n2)cc1C	-6.1	-1.0%	/	/	/	23.3%	/
FC(F)(F)c1cc(-c2ccc(Cl)cc2)nc2ncnn12	-3.2	2.82µM*	-8.1%	i	-33.2%	2.7%	17.2µM*
COC(=O)c1cc(NC(=O)COC(=O)C2COc3ccccc3O2)cc(C(=O)OC)c1 (configuration not stated)	-17.0	-0.5%	?	i	-2.1%	/	/
Cc1cccc(-c2cc3nc(C)cc(N4CC(C)CC(C)C4)n3n2)c1 (configuration not stated)	-8.5	0.794µM*	21.4%	i	-0.9%	-1.0%	-4.8%
CCOc1ccc(C2CC(=O)n3nc(-c4ccc(C)cc4)nc3S2)cc1OC (configuration not stated)	/	-0.4%	/	/	/	0.5%	/
Cc1cccc(-c2cc3nc(-c4ccccc4)cc(N4CCC5(CC4)OCCO5)n3n2)c1	7.2	3.16µM*	3.2%	i	-0.2%	6.4%	24.3µM*
COc1cccc(C(=O)Nc2ccc3c(c2)C(=O)N(CC2CCCO2)C3=O)c1 (configuration not stated)	-37.7	0.0%	-20.6%	i	-15.9%	-0.8%	/
COc1ccc(-n2ncc3c(NC(C)C)ncnc32)cc1	-10.1	-24.3%	4.9%	/	-12.3%	-0.6%	/
COc1ccc(S(=O)(=O)NNC(=O)c2ccc(-n3c(C)ccc3C)cc2)cc1	-4.2	/	?	i	2.4%	-0.5%	/
O=C(NC1CC(=O)N(c2ccc(Cl)cc2)C1)c1ccc(S(=O)(=O)N2CCCC2)cc1 (configuration not stated)	?	3.4%	/	/	/	-0.3%	/
CC(C)COc1ccc(C(=O)Nc2cc(S(=O)(=O)N3CCOCC3)ccc2N2CCCC2)cc1	1.1	47.5%	21.4%	i	-7.5%	7.0%	-11.4%
Cc1cc(OCC(=O)OCC(=O)N(C)C2CCS(=O)(=O)C2)ccc1Cl (configuration not stated)	-7.9	-0.4%	-6.3%[15.4 µM]	i	6.4%	0.4%	/
CC(NC(=O)c1cc(-c2ccc3c(c2)OCO3)nc2ccccc12)C(C)(C)C (configuration not stated)	8.5	39.6%	?	i	0.1%	13.6%	24.3µM*
COC(=O)c1ccc(COc2ccc3ccc(=O)oc3c2)o1	-5.4	3.0%	8.7%	i	0.4%	0.0%	/
COc1ccc(C2=CC(=O)C[C@H](CN3C(=O)c4ccccc4C3=O)N(C(=O)OC(C)(C)C)O2)cc1	/	-12.4%	/	i	-21.3%	/	/
c1nc2n(n1)C1=C(CCCC1)C1(CCCCC1)N2	-24.5	10µM*	-8.3%[15.4 µM]	i	8.3%	2.6%	-1.3%
CCOc1ccccc1NC(=O)C1CCN(S(=O)(=O)c2cccc3nonc23)CC1	-0.2	1.6%	/	/	/	1.7%	/
CCc1nc2c(OCC(=O)C(C)(C)C)cccn2c1N(C)C(=O)C(C)C	/	-3.7%	/	/	/	/	/
Cc1ccc(-c2cc3nc(-c4ccccc4)cc(N4CCC5(CC4)OCCO5)n3n2)cc1	-5.2	7.08µM*	33.3%	i	11.8%	7.7%	3.9%
COc1ccc(NC(=O)c2oc3ccccc3c2NC(=O)c2cc(C)cc(C)c2)c(OC)c1	/	3.9%	/	/	/	24.2%	/
c1nnc2c3c4c(sc3ncn12)CCCC4	/	/	/	/	/	7.7%	/
COC(=O)c1ccn(CSc2cc(Cl)ccc2Cl)n1	1.9	0.1%	?	i	6.6%	1.9%	/
SMILES	RXFP1 antagonist	ClpP mod	gsp ag	pAkt inh	gsp antagonist	RXFP1 ag	ClpP validation
COC(=O)C(C(=O)OC)c1ccccc1CNS(=O)(=O)c1ccc(C)cc1	/	-1.8%	/	i	/	/	/
Cc1cc(Cl)ccc1Oc1nc(-c2ccc(F)cc2)ccc1C#N	15.4	91.0%	-6.5%	i	8.3%	-3.3%	?
O=C(Nc1cccc(-c2nc3ccccc3o2)c1)c1ccc(-c2ccc(Br)cc2)o1	-2.2	3.98µM*	/	/	/	?	11.2%
CCN1CCN(CCCNC(=O)Cn2nc(C)n3c(cc4cc(C)ccc43)c2=O)CC1	-4.8	?	/	/	/	1.4%	?
CCN(Cc1nc(-c2cccc(C)c2)no1)C(=O)c1ccc2c(c1)OCO2	2.6	8.91µM*	6.2%[15.4 µM]	i	-21.8%	0.9%	-1.2%
COc1ccccc1C(=O)NCC(c1ccc(N(C)C)cc1)N1CCc2ccccc21 (configuration not stated)	-27.0	-23.0%	/	/	/	1.9%	/
CSc1nsc(SCC(=O)Nc2ccc(Br)cn2)n1	-7.0	68.1%	8.7%	i	-6.7%	0.1%	0.1%
C(=C\c1ccccn1)/c1ccccc1	/	-5.1%	/	/	/	/	/
Fc1ccc(-c2cc3nc(-c4ccccc4)cc(N4CCOCC4)n3n2)cc1	3.2	3.55µM*	-49.6%	i	-7.3%	2.3%	34.3µM*
COc1ccc(NC(=O)c2oc3ccccc3c2NC(=O)c2ccco2)c(OC)c1	9.8	356.5%	?	i	-13.3%	0.0%	?
Cc1ccc(Cn2ccc(NC(=O)c3nn(C)cc3Cl)n2)cc1	-6.4	91.4%	8.6%	i	-3.5%	-2.5%	-0.8%
COc1ccccc1NC(=O)CSc1ccc2nnc(CCNC(=O)c3ccccc3)n2n1	-4.5	-3.8%	-2.2%[15.4 µM]	i	0.9%	-0.5%	/
CC(C)CCNC(=O)c1cc(-c2ccco2)nc2ccccc12	7.5	3.98µM*	7.0%	i	-10.0%	3.4%	6.85µM*
COCCN(C(=O)COC(=O)C1(C)CC1(Cl)Cl)c1c(N)n(Cc2ccccc2)c(=O)[nH]c1=O (configuration not stated)	-0.9	1.9%	-3.1%[15.4 µM]	i	1.6%	1.3%	/
COc1cc(C(=O)N(Cc2ccc(F)cc2)Cc2ccco2)cc(OC)c1OC	-8.2	0.2%	/	/	/	-2.2%	/
O=C(OCC(=O)N1CCOCC1)c1cc2ccccc2oc1=O	1.3	3.8%	8.1%	i	2.1%	2.0%	/
